Here are results for 24 compounds from PubChem BioAssay AID1347056 (Sanford-Burnham Center for Chemical Genomics, 2019).

Out of some 360,000 compounds screened, about 3,600 (1%) were called active. This excerpt belongs to a sample that is enriched for actives. Values without a mark were called inactive.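 Rule for the calls: active = compounds whose plate-normalised and pattern-corrected inhibition of the luciferase reporter signal at the single screening dose is 50% or more; inactive = the rest.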

A short description of this assay: inhibitors of TROY-driven NF-kB signaling, primary screen, Q293 LMP1-TROYcd cells, NF-kB luciferase, uHTS (AID 1347056). To be noted: Q293 LMP1-TROYcd NF-kB luciferase reporter, 4 h; at 10 µM; stronger effect = higher value.
With `c1ccc2c(C[n+]3csc4ccccc43)cccc2c1`, the inhibition was 13.4%.

Turning to `O=C(COC(=O)C1CC2CCCC(C1)C2=O)NC(=O)c1ccccc1` (centres undefined), the inhibition was 4.06%.

On to `NC(=O)NC(=O)C(OC(=O)CCNS(=O)(=O)c1ccccc1)c1ccccc1` (centres undefined), for which the inhibition is 1.93%.

On to `CC(=O)Nc1cccc(C(=O)OCC(=O)c2ccc3c(c2)OCO3)c1`, for which the inhibition was 64.7% (active).

Take `COc1ccc(C(=NN)c2ccc(OC)cc2)cc1`: the inhibition is -42.8%.

With `CCc1cccc(CC)c1NC(=S)NCc1ccc2[nH]c(C)cc2c1`, the inhibition is -11.8%.

With `O=C(Nc1ccc(Br)c2cccnc12)c1ccc(Cn2cc([N+](=O)[O-])cn2)o1`, the inhibition was -32.5%.

`COc1ccc(OC)c(Nc2nc3ccccc3n3cnnc23)c1`: the inhibition is -14.2%.

`CN(C(=O)Nc1ccc(Cl)cc1)n1cnc2ccccc2c1=O`: the inhibition was -48.7%.

Turning to `O=C1/C(=C\c2ccc([N+](=O)[O-])cc2)CS(=O)(=O)C/C1=C/c1ccc([N+](=O)[O-])cc1`, the inhibition was 75% (active).

As to `N#CC(C(N)=O)=C1CCC2(CC1)OCCCCO2`, the inhibition is -8.85%.

On to `COC(=O)CNS(=O)(=O)c1ccc(Cc2ccc(S(=O)(=O)NCC(=O)OC)cc2)cc1`, for which the inhibition is 13.7%.

For `CC(=O)N1CCN(c2ccccc2NC(=S)NC(=O)c2cc3ccccc3o2)CC1`, the inhibition is 5.79%.

On to `Cc1ccc(-c2csc(NC(=O)Cn3[nH]c(=O)c4ccccc4c3=O)n2)cc1`, for which the inhibition was 55.9% (active).

Turning to `CCOC(=O)C(C)n1nc(-c2ccccc2)c2ccccc2c1=O` (centres undefined), the inhibition is 7.19%.

As for `Cc1ccc(Cc2c(-c3ccc(Cl)cc3)nc3c4ccccc4ccn23)cc1`, the inhibition is 4.34%.

In the case of `COC(=O)C1=C(C(=O)OC)[C@@H]2N(C)c3ccccc3[C@@]23C[C@@H](C(=O)OC)N(C(=O)c2ccco2)C3=N1`, the inhibition was 7.75%.

As to `CC(=O)Nc1ccc(NC(=O)CSC2=NS(=O)(=O)c3ccccc3N2)cc1`, the inhibition was -4.58%.

As to `CN(c1ccc2nc3ccccc3c(=O)n2n1)C1CCCCC1`, the inhibition is 90.3% (active).

As to `O=c1ccc2cc(S(=O)(=O)NCCCc3ccccc3)ccc2[nH]1`, the inhibition was -7.06%.

As to `Nc1nc(SCC(=O)Nc2cc(C(F)(F)F)ccc2Cl)[nH]c(=O)c1NC(=O)c1ccco1`, the inhibition was -8.07%.

Consider `O=C(Nc1cccc(S(=O)(=O)Nc2ccc(Cl)cc2)c1)c1ccc2c(c1)OCCO2`, for which the inhibition is 56.2% (active).

In the case of `Cc1ccccc1OCCC(=O)OCC(=O)NCCc1ccc(S(N)(=O)=O)cc1`, the inhibition was 0.01%.

For the compound `COc1ccc(NC(=O)CCCNC(=O)Cn2cnc3sc4c(c3c2=O)CCCC4)cc1OC`, the inhibition is -6.14%.

The term inhibition denotes the relative decrease from the control value, in per cent.
